Assay [1] deals with Guanine nucleotide-binding protein G(i) subunit alpha-1 (Homo sapiens) (UniProt P63096). The assay can be described thus: qHTS Assay for Inhibitors of RGS12 GoLoco Motif Activity (Green Fluorophore) (AID 879).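 Note: 0% = labeled peptide with Gαi1 and full inhibition = labeled peptide alone without protein; negative values mean loss of peptide binding seen as reduced polarization.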 A digest of the protocol: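 Fluorescence polarization assay: 50 nM Gαi1 with 10 nM FITC-labeled RGS12 GoLoco peptide in 10 mM Tris pH 7.5, 150 mM NaCl, 0.1 mM GDP, 0.05% NP40, 10 min at room temperature with compound.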
Chain of Guanine nucleotide-binding protein G(i) subunit alpha-1 (Homo sapiens) (P63096 whole entry, looked up): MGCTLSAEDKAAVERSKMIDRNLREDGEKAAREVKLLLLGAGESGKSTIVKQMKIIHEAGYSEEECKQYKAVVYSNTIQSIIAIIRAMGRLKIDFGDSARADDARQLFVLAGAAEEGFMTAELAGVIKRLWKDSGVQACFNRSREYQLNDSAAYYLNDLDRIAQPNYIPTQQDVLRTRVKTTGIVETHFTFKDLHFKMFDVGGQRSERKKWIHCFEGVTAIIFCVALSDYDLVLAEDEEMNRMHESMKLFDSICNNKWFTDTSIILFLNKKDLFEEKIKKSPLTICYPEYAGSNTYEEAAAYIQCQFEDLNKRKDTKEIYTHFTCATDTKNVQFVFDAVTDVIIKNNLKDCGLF
(In general: qHTS replaces the single test concentration by a dilution series.)

For assay [2], the target named is Cytochrome P450 2C9 (Homo sapiens) (UniProt P11712). The assay can be described thus: qHTS Assay for Inhibitors and Substrates of Cytochrome P450 2C9 (AID 883). Note: % is set by controls: 0 for no effect and ±100 for the full control effect; nearly all actives have a fitted effect of over 60% in size. A digest of the protocol: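 Human CYP2C9 (10nM) with Luciferin-H at 100uM (its KM) in 25mM KPO4; compound preincubated 10 min at 37C, then NADPH regeneration for 60 min at 37C. Luciferin read by luminescence after detection reagent; normalized to 57uM sulphaphenazole as full inhibition.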
Chain of Cytochrome P450 2C9 (Homo sapiens) (P11712 whole entry, looked up): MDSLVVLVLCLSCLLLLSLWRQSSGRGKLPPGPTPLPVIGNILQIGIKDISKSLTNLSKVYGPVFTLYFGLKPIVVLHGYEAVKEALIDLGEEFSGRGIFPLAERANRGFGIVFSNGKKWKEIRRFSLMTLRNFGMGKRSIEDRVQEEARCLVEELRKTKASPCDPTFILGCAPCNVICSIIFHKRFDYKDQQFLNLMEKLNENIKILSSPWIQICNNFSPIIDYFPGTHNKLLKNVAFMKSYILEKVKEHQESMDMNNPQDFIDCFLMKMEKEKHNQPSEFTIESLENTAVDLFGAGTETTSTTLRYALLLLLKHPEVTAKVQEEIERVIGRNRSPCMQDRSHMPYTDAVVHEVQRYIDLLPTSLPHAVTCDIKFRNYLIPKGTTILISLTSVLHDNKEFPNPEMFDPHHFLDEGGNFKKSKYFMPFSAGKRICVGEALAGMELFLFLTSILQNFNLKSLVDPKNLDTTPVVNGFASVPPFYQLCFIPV

The target in assay [3] is Cytochrome P450 3A4 (Homo sapiens) (UniProt P08684). In words: qHTS Assay for Inhibitors and Substrates of Cytochrome P450 3A4 (AID 884). Note: series mostly up to about 57 µM; % is set by controls: 0 for no effect and ±100 for the full control effect; nearly all actives have a fitted effect of over 50% in size. The method, boiled down:
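20 nM human CYP3A4 with 25 uM Luciferin-PPXE (at KM) in 200 mM KPO4, preincubated 10 min with compound; NADPH regeneration started a 60 min RT reaction. Luciferin detected by luminescence, normalized to 57 uM ketoconazole as full inhibition.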

In assay [4] the target is Cytochrome P450 2D6 (Homo sapiens) (UniProt P10635). The assay can be described thus: qHTS Assay for Inhibitors and Substrates of Cytochrome P450 2D6 (AID 891). Note: nearly all actives have a fitted effect of over 60% in size. Note: potency is the fitted concentration of half-maximal effect. A digest of the protocol: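 Human CYP2D6 (5 nM) with 30 uM Luciferin-ME EGE (at Km) in 100 mM KPO4, compound preincubated 10 min, then NADPH regeneration system for 60 min at room temperature. Luciferin read by luminescence; normalized to 1.43 uM quinidine.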
Chain of Cytochrome P450 2D6 (Homo sapiens) (P10635 whole entry, looked up): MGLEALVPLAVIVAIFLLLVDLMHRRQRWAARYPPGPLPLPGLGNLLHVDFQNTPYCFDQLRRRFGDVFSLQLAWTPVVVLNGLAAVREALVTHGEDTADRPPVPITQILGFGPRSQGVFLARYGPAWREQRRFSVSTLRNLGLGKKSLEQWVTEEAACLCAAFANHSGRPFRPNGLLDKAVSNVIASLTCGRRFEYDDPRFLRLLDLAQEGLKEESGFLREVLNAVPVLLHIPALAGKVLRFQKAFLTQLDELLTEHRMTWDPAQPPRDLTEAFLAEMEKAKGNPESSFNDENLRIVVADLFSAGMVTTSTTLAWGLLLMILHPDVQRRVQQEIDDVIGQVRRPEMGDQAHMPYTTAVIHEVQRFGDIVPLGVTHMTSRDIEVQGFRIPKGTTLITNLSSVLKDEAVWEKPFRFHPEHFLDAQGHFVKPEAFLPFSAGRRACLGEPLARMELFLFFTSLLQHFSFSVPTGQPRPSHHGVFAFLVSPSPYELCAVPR

The target of assay [5] is Cytochrome P450 2C19 (Homo sapiens) (UniProt P33261). The assay can be described thus: qHTS Assay for Inhibitors and Substrates of Cytochrome P450 2C19 (AID 899). Note: % is set by controls: 0 for no effect and ±100 for the full control effect; nearly all actives have a fitted effect of over 60% in size. A digest of the protocol: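 5 nM human CYP2C19 with 10uM Luciferin-H EGE (at KM) in 50mM KPO4, compound preincubated 10 min at 37C, then NADPH regeneration for 60 min at 37C. Luciferin read by luminescence after detection reagent; normalized to 57uM ketoconazole as full inhibition.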
Chain of Cytochrome P450 2C19 (Homo sapiens) (P33261 whole entry, looked up): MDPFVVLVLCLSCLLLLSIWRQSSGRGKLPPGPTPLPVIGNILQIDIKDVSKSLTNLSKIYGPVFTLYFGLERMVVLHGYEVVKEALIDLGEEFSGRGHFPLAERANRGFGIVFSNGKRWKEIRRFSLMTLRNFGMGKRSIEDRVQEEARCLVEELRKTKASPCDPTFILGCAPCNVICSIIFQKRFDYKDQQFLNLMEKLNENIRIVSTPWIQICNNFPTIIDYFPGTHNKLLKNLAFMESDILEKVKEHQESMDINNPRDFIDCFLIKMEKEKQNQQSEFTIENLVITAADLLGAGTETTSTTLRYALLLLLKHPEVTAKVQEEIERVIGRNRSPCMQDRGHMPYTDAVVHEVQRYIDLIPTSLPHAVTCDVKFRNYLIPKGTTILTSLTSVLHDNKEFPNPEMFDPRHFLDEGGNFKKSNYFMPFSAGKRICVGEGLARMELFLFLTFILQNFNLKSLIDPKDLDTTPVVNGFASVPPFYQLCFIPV

Assay [6] in a line: qHTS Assay for Identification of Small Molecule Agonists for Thrombopoietin (TPO) Signaling Pathway (AID 917). Note: % is set by controls: 0 for no effect and ±100 for the full control effect. The method, boiled down:
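Reporter: GpIIb promoter–luciferase in murine Ba/F3 expressing human TPO receptor. Pre-starved of IL-3 overnight; compounds with 26 pM TPO, 24 hrs, 37 C/5% CO2; luminescence read.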

The target in assay [7] is Pyruvate kinase (Leishmania mexicana) (UniProt Q27686). In words: qHTS Validation Assay for Inhibitors of Leishmania Mexicana Pyruvate Kinase (AID 945).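 Note: 0% = DMSO only neutral control wells.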 A digest of the protocol:
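Pyruvate kinase activity of E451W LmPYK (0.2 nM) was followed as ATP output after 1 h at room temperature with 0.5 mM PEP and 0.1 mM ADP, detected by PKLight luminescence.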

Assay [8] in a line: Confirmation and Secondary Assay for Modulators of Hemoglobin Beta Chain Splicing at IVS2 654 locus (AID 910).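 Note: HeLa cells stably carrying EGFP split by mutant beta-globin IVS2-654 intron; % of control where 0% means no effect.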 The method, boiled down: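 HeLa cells stably expressing EGFP interrupted by β-globin IVS2-654 intron, seeded overnight in Opti-MEM/2% FCS, then treated 2 days at 37 °C. Restored splicing read as total peak GFP intensity per well by laser scanning cytometry (488 nm excitation, 500–520 nm emission); 500 nM antisense PNA as control.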

Assay [9] is described as follows: Confirmation and Secondary Assay for Modulators of Hemoglobin Beta Chain Splicing at IVS2 705 locus (AID 930).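 Note: HeLa cells stably expressing the EGFP-705 splicing reporter; GFP fluorescence per well restored by corrected splicing of the IVS2-705 intron in EGFP; series mostly up to about 46 µM; % of control where 0% means no effect.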 The method, boiled down:
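Assay measures total GFP intensity per well in HeLa EGFP-705 cells after 2 days with compound; mis-splicing normally truncates EGFP, so fluorescence indicates corrected splicing.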

The nature of assay [10]: qHTS Assay for Identification of Small Molecule Agonists for Hypoxia Response Element Signaling Pathway (AID 914; active = well fitted activation curve with a large enough effect in the signal ratio, with a control signal flat, not every such curve was filed as active; the % refers to the signal ratio; note: % of control where 0% means no effect). The settings on record: ME-180 (cervical carcinoma) HRE-bla reporter, beta-lactamase ratio, CoCl2, 17 h; hits give high values. The method, boiled down:
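Compounds in a titration series were added to ME-180 reporter cells alongside an EC50 level of CoCl2. After 17 hours, beta-lactamase activity was read as the 460nm/530nm emission ratio of CCF4, giving AC50 values.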

Assay [11] has as its target Muscarinic acetylcholine receptor M1 (Rattus norvegicus) (UniProt P08482). In words: qHTS Assay for Antagonists of Acetylcholine Muscarinic M1 Receptor: Measurement of IP-One Response (AID 944). Note: nearly all actives have a fitted effect of over 75% in size. Note: potency is the fitted concentration of half-maximal effect. A digest of the protocol:
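Steps: plate transfected CHO-M1 cells overnight; add test compound, 10 min; add carbachol (200 nM, EC80) in stimulation buffer with LiCl; incubate 30 min; add labelled IP1 tracer and anti-IP1 antibody in lysis buffer; read HTRF after 10 min.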

The nature of assay [12]: Cellular Toxicity (caspase-3) N2a (AID 665).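 Note: compound exposure lasted 16 h at 37 °C before readout.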 The method, boiled down:
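Plated mouse neuroblastoma N2a cells received titrated compounds for 16 h in complete medium. Caspase activity was then detected with a peptide-aminoluciferin luminescent reagent.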

A short description of assay [13]: Cellular Toxicity (caspase-3) NIH 3T3 (AID 666).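 Note: caspase signal read after 16 h compound exposure; 0% = DMSO basal and 100% = 100 µM tamoxifen stimulation.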 The method, boiled down: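 Concentration-response qHTS in NIH 3T3 mouse fibroblasts scores caspase-3/7 activation as rising luminescence after 16 hr compound exposure. Signals are scaled between DMSO-only and 100 uM tamoxifen.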
Assay [14] can be described thus: Cellular Toxicity (caspase-3) Renal Proximal Tubule (AID 667).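 Note: cells exposed to compound for 16 hours at 37 °C before detection; 0% = DMSO basal and 100% = 10 µM staurosporine.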 A digest of the protocol:
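Caspase 3/7 activation measured by luminescent aminoluciferin release in primary rat proximal tubule cells after 16 hr compound exposure at 37 °C. AC50 from Hill-fitted concentration-response, scaled between DMSO and 10 uM staurosporine.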

Assay [15] can be described thus: Cell Viability - LYMP2-001 (AID 921). Note: nearly all actives have a fitted effect of over 70% in size. Note: potency is the fitted concentration of half-maximal effect. The method, boiled down: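 Cellular ATP loss read by luciferase luminescence after 24 h compound exposure at 37 C in complete medium. LYMP2-001 lymphoblastoid cells, 2500/well; qHTS concentration-response data fitted with Hill equation for AC50.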
A short description of assay [16]: MultiTox-Fluor Cytotoxicity Assay - LYMP1-001 - Dead Cells (AID 946). Note: potency is the fitted concentration of half-maximal effect. The method, boiled down:
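Seed 2500 LYMP1-001 cells/well, incubate 5 hr at 37 C; add compound, 16 hr at 37 C; add MultiTox-Fluor reagent, 60 min RT; read dead-cell fluorescence Ex/Em=485/520. Normalize to DMSO and 15 uM tetraoctylammonium bromide.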

The nature of assay [17]: qHTS Assay for Identification of Small Molecule Antagonists for NFkB Signaling Pathway (AID 895; active = well fitted inhibition curve with a large enough effect in the signal ratio, with a control signal flat, not every such curve was filed as active; the % refers to the signal ratio; note: potency is the fitted concentration of half-maximal effect). The method, boiled down:
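ME-180 NFkB-bla cells (beta-lactamase under NFkB response element), plated overnight, treated with compound then 10 pM TNF alpha (about EC50) for 5 hrs at 37 C. LiveBLAzer FRET read at 460/530 nm emission, 405 nm excitation.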

The target of assay [18] is Cytochrome P450 3A4 (Homo sapiens) (UniProt P08684). The assay can be described thus: qHTS Assay for Activators of Cytochrome P450 3A4 (AID 885). Note: nearly all actives have a fitted effect of over 65% in size. A digest of the protocol:
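Steps: enzyme/substrate mix dispensed; compound added, 10 min RT; NADPH regeneration solution added, 60 min RT; luciferin detection buffer stops reaction; 20 min later luminescence measured.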

Assay [19] addresses Muscarinic acetylcholine receptor M1 (Rattus norvegicus) (UniProt P08482). The assay can be described thus: qHTS Assay for Antagonists of Acetylcholine Muscarinic M1 Receptor: Kinetic Measurement of Intracellular Calcium Response (AID 943).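 Note: Fluo-4 calcium signal as peak divided by basal fluorescence over 4 min; series mostly up to about 35 µM; nearly all actives have a fitted effect of over 75% in size.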 A digest of the protocol: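 Intracellular calcium flux, recorded with Fluo-4 in a kinetic plate reader, served as signal; the response to carbachol at EC80 (100 nM final) was taken as maximal over minimal fluorescence after a 10 min compound pre-incubation in rat M1-CHO cells.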

Values without a mark were called inactive. Records with an inconclusive call do not appear. The source made the active and inactive calls. Unless noted, calls come from the whole dose curve; as a rule, active = well fitted curve in the direction sought with a large enough effect; inconclusive = small, poorly fitted or top-dose-only effect, or another doubt; inactive = no such curve, though single readings can be large; an effect the other way counts as inactive or inconclusive.

Chain of Pyruvate kinase (Leishmania mexicana) (Q27686 2-499 E452W): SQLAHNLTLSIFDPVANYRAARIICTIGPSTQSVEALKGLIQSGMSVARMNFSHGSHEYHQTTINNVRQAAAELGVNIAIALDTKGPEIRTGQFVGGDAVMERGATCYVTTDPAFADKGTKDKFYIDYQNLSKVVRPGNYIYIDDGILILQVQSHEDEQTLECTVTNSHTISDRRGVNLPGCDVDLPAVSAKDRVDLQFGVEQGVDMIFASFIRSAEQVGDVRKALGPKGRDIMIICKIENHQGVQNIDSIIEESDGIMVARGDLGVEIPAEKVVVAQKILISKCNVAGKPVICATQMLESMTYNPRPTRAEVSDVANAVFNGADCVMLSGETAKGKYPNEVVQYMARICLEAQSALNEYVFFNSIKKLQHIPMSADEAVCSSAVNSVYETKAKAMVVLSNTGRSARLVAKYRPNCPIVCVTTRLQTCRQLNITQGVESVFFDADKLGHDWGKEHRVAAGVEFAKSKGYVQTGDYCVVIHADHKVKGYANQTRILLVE
Chain of Cytochrome P450 3A4 (Homo sapiens) (P08684 whole entry, looked up): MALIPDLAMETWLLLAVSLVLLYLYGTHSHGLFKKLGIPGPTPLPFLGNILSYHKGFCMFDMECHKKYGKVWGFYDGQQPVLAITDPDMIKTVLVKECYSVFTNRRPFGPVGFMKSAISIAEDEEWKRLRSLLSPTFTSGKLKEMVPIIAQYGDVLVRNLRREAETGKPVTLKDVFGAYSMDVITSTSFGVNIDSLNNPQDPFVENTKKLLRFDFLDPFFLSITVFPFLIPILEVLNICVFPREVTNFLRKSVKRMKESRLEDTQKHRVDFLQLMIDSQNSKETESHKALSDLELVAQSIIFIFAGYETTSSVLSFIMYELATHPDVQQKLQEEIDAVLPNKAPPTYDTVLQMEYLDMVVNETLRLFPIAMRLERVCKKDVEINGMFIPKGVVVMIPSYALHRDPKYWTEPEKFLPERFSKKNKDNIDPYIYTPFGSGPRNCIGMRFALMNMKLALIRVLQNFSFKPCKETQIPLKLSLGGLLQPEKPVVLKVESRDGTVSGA
Chain of Muscarinic acetylcholine receptor M1 (Rattus norvegicus) (P08482 whole entry, looked up): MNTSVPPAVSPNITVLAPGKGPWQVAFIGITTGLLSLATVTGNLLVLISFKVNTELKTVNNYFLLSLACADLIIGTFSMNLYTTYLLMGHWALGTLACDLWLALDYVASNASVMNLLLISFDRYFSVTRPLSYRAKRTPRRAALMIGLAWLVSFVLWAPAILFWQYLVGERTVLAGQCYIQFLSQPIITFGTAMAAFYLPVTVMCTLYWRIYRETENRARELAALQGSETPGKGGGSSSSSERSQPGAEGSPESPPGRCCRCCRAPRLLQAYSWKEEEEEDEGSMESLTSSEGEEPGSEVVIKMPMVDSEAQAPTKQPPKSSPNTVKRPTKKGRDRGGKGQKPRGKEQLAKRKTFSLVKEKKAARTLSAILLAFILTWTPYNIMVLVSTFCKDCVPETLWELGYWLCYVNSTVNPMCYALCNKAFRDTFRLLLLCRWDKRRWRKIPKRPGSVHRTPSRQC

As to `NCC1(CC(=O)O)CCCCC1`, the compound was classed as inactive in assay [1], in assay [6] and in assay [7]. Besides, the Potency result in [2], in [3], in [4] and in assay [5] was “inactive” in each case.

For the compound `Cc1cccc(C)c1NC1=NCCCS1`, the compound was called inactive in assay [1], in assay [8], in assay [6], in [9] and in assay [7].

With `c1ccc(C2CC2)c(OCC2=NCCN2)c1`, the outcome in [1] and in assay [7] was inactive. Also, the Potency in [4] was 5.01 µM (active); in [11] it was 10 µM (active). Moreover, the Potency result in [5] was “inactive”. In [10], the activation is 8.99%.

Regarding `c1ccc2c(c1)Nc1ccccc1S2`, the outcome in assay [12], in assay [13] and in [14] was inactive. Besides, the Potency result in assay [15] and in [16] was “inactive” each time.

For the compound `OCCOc1ccccc1`, the outcome in [12], in [13] and in assay [14] was inactive. The Potency entry in [3], in assay [15] and in assay [16] was “inactive” throughout.

As to `CCCN1CCC[C@@H]2Cc3nc(N)ncc3C[C@H]21`, the compound was called inactive in [1], in [6] and in [7]. Moreover, the Potency result in [17] and in assay [11] was “inactive” each time.

As to `NCC(CC(=O)O)c1ccc(Cl)cc1` (configuration not stated), the result in assay [1], in assay [18], in assay [8], in assay [6], in [9] and in assay [7] was inactive. Besides, in assay [17], the Potency is 5.62 µM (active).

With `Oc1cccc2cccnc12`, the result in [12], in [13], in [14], in assay [8] and in assay [9] was inactive. Further, the Potency result in [3] was “inactive”. The Potency was 6.31 µM (active) in [15] and 39.8 µM (active) in assay [16].

With `NN=C(N)N`, the compound was classed as inactive in [1], in assay [18], in assay [8], in assay [6], in assay [9] and in assay [7]. Further, the Potency entry in [19] and in assay [11] was “inactive” in each case.

`Nc1ccncc1`: the result in assay [1], in [8], in assay [6], in assay [9] and in assay [7] was inactive. In addition, the Potency result in [19] and in [11] was “inactive” in each case.

Regarding `COc1ccccc1N1CCNCC1`, the result in assay [1], in assay [8], in assay [6], in assay [9] and in assay [7] was inactive. The Potency result in [3], in assay [5], in assay [19] and in assay [11] was “inactive” in each case.

With `CC(=O)[C@H]1CC[C@H]2[C@@H]3CC[C@H]4C[C@H](O)CC[C@]4(C)[C@H]3C(=O)C[C@]12C`, the outcome in assay [1], in [6] and in assay [7] was inactive.

For the compound `CCOP(=S)(OCC)Oc1cc(C)nc(C(C)C)n1`, the compound was called inactive in assay [12], in assay [13] and in assay [14]. Further, the Potency result in assay [15] and in [16] was “inactive” throughout.

On to `O=c1[nH]c2ccccc2n1CCCN1CCC(n2c(=O)[nH]c3cc(Cl)ccc32)CC1`, for which the outcome in [1], in assay [8], in assay [6], in assay [9] and in assay [7] was inactive. Further, the Potency in assay [11] was 14.1 µM (active).

`CCCN1CCC[C@@H]2Cc3[nH]ncc3C[C@H]21`: the call in assay [1], in assay [6] and in assay [7] was inactive. Also, the Potency entry in assay [3], in [17], in assay [19] and in [11] was “inactive” throughout.

For the compound `Clc1cccc(N2CCNCC2)c1`, the result in [1], in [18], in [6] and in [7] was inactive. For the same compound, in assay [4], the Potency is 3.98 µM (active).

Consider `N[C@@H](Cc1ccc(N(CCCl)CCCl)cc1)C(=O)O`, for which the compound was classed as inactive in assay [12] and in assay [18]. Further, the Potency in [15] was 39.8 µM (active).

Turning to `Cc1ncc(CNC(=O)N(CCCl)N=O)c(N)n1`, the compound was called inactive in assay [1], in [8], in assay [6], in [9] and in assay [7]. The Potency entry in assay [11] was “inactive”.

`Oc1ccc(Cl)cc1Cc1ccccc1`: the outcome in assay [12], in assay [13] and in assay [14] was inactive. In addition, the Potency entry in assay [15] and in assay [16] was “inactive” each time.

In the case of `CCn1cc(C(=O)O)c(=O)c2ccc(C)nc21`, the compound was called inactive in assay [1], in [6] and in assay [7]. Besides, the Potency entry in assay [19] and in assay [11] was “inactive” throughout.

`CNCC(O)c1ccc(O)cc1` (configuration not stated): the call in assay [12], in assay [13], in assay [14], in assay [1] and in assay [7] was inactive. Besides, the Potency entry in [3], in [15], in assay [11] and in [16] was “inactive” in each case.

(Values after PubChem BioAssay (NCATS).)
